ST2 inh = inhibitors of human ST2 (IL1RL1) binding to IL-33. inhibition, % for hits at 17 µM. 2.3% of 78,000 active. Q01638. AlphaLISA ST2-Fc/biotin-IL-33 interaction, 1 h; in the data active = inhibition above about 30%
An asterisk follows results filed as active; i = inactive. The full list was thinned out, with hits kept by preference.

SMILES	ST2 inh
O=C(O)c1cccc2c1NC(c1ccccc1Br)C1CC=CC21 (configuration not stated)	i
COc1ccc(OC)c(-c2c(C#N)c(N)nc(OC)c2C#N)c1	i
COc1ccc(C2SCCN2S(=O)(=O)c2ccc([N+](=O)[O-])cc2)cc1OC (configuration not stated)	i
CCOC(=O)C1(Cc2ccccc2F)CCCN(Cc2cnc(SC)nc2)C1 (configuration not stated)	i
COc1ccc(N=C2NC(=O)C(CO)(CO)S2)cc1	i
COc1ccc(-c2cc3ccccc3[nH]2)cc1	i
CC(CCn1cccn1)Nc1nncc(-c2ccc3ccccc3c2)n1 (configuration not stated)	i
COC(=O)[C@@H]1Cc2ncn(Cc3ccc(Cl)cc3)c2CN1Cc1ccc(F)cc1	i
COc1ccc(/C(N)=N\OC(=O)c2ccc3c(c2)OCO3)cc1OC	i
COCC(NC(=O)c1csc2nc(-c3ccccc3)cn12)c1ccnn1C (configuration not stated)	i
CCCc1ncncc1C(=O)N1CCC2(CCCO2)CC1	i
O=C1C(=O)N(CN2CCN(CN3C(=O)C(=O)c4ccccc43)CC2)c2ccccc21	i
CCN1CCc2c(sc(NC(=O)c3ccc(Cl)cc3)c2C(=O)OC)C1	89.0%*
O=C(Nn1cnnc1)c1ccccc1Cl	56.0%*
CN1CCN(C)C2(CCN(C(=O)c3cn[nH]c3-c3cccs3)CC2)C1	i
O=C(COc1ccccc1[N+](=O)[O-])Nc1cc(Cl)c(Cl)cc1Cl	i
CC(c1nccs1)N(C)C(=O)c1ccc(-n2cnnc2)cc1 (configuration not stated)	i
CCn1c(/C=C/c2ccc(F)cc2)nc2ccccc2c1=O	i
Cc1nn(Cc2ccccc2)c(C)c1NC(=O)c1cc(-c2ccc(Br)cc2)on1	i
O[C@@H]1C[C@@H](c2nc(-c3ccc4c(c3)OCO4)no2)N(Cc2ccc(Cl)cc2)C1	i
COc1ccc(-c2ccc[nH]2)cc1	42.0%*
c1ccc(-c2ncn(CCCOc3cccnc3)c2-c2ncc[nH]2)cc1	i
Cn1c(=O)cc(SCC(=O)N2CCCCCC2)c2ccccc21	i
COc1cccc(NC(=O)C(=O)NCc2ccc(C)cc2)c1	i
O[C@@H]1C[C@@H](c2nc(-c3cccnc3)no2)N(Cc2ccccc2)C1	i
SMILES	ST2 inh
O=[N+]([O-])c1cc(CN2CCCCC2)ccc1O	i
O=S(=O)(Cc1noc([C@@H]2C[C@@H](O)CN2Cc2ccc(-c3ccccn3)cc2)n1)c1ccc(F)cc1	i
CCC(=O)NCc1cccc(-c2cccc3cnccc23)c1	i
CC1=NN(c2ccc(Br)cc2)C(=O)/C1=C/c1cccs1	39.0%*
CC(C)N(CCCNC(=O)C1CCCN1c1nnc(N2CCCC2=O)s1)Cc1ccccc1 (configuration not stated)	34.0%*
CC(C)n1cc(C2c3[nH]c4ccccc4c3CCN2Cc2cnn(-c3ccccc3)c2)cn1 (configuration not stated)	i
C=CCNc1nc2ccccn2c(=O)c1/C=C1\SC(=O)N(CCC)C1=O	i
O=[N+]([O-])c1ccc(S(=O)(=O)N2CCN(c3ccc(Cl)cc3)CC2)cc1	33.0%*
COc1ccc(/C=C2\SC(N3CCOCC3)=NC2=O)c(OC)c1	i
Cn1c2c(c(=O)[nH]c1=O)C(c1ccc([N+](=O)[O-])o1)C1=C(N2)c2ccccc2C1=O (configuration not stated)	i
Cc1ccc(C(=O)c2c[nH]c3ccc(Br)cc3c2=O)cc1	33.0%*
Cc1ccc(S(=O)(=O)N(C)CC(=O)Nc2ccc3c(c2)OCCO3)cc1	i
CC(O)c1cn(C2CCN(Cc3ccc(-n4cccn4)cc3)CC2)nn1 (configuration not stated)	i
CN(C)/C(=C1/c2cc([N+](=O)[O-])ccc2-c2c1cc([N+](=O)[O-])cc2[N+](=O)[O-])N1CCOCC1	79.0%*
COc1ccc(N2CN=c3s/c(=C\c4ccc(OC)c(OC)c4)c(=O)n3C2)cc1	35.0%*
O=c1ccn(-c2ccccc2)[nH]1	i
COc1cc(/C=C2/C(=O)N(c3ccc(Br)cc3)N=C2C)cc([N+](=O)[O-])c1O	i
O=[N+]([O-])c1ccc(N2CCN(Cc3cccnc3)CC2)cc1	i
CSCC(=O)Nc1nc2c(s1)C[C@]1(C)CC[C@@H]3[C@H](OC(=O)[C@H]3C)[C@H]1[C@@H]2C	i
N#Cc1cccc(NC(=O)N[C@H]2[C@H](O)[C@@H](N3CCCC3)[C@@H]3OC[C@H]2O3)c1	i
COc1ccc(NC2CC(=O)N(c3cccc(Cl)c3)C2=O)cc1 (configuration not stated)	i
Cc1ccc(C2=NN(C(=O)CCC(=O)O)C(c3ccc(Cl)cc3)C2)cc1 (configuration not stated)	i
CCC(c1cccnc1)N(C)Cc1ccccn1 (configuration not stated)	i
O=C1CC(c2cccs2)CC2=C1C(c1cc(F)ccc1F)Nc1ccccc1N2 (configuration not stated)	i
O=S(=O)(c1ccccc1)c1cccc(S(=O)(=O)N2CCOCC2)c1	i
